What follows are sequences tested against LEKR1 (assay: pooled miR-30 sensor sort-seq; sequence = guide strand). Details: shRNA.

Sequence	sensor-assay potency score (higher = more potent)
TACTCTTTTCAGTTCATCCGAC	0.07
TTTCCTTTGAATTAGATTCTTC	0.113
TTCTGCTTCAATCTTCTCCTTC	0.505

The sequences below were run against LENG8 in the same assay as above. Details: shRNA.

Sequence	sensor-assay potency score (higher = more potent)
TCCACCGTGAACTCGGTGCGGA	-1.28
TTCTCGTGTGAGGTATGCCAGC	-1.1
TAGTCCTGCTTCTCTTTCCAGT	-0.999
TGTTGAACTTGAGACCTCCAGT	-0.589
TTGTACTGCTGGTACCACTGGT	0.0135
TTGAGCAGCTTTTCCGTGCGGT	0.289
TACACCTCCACCGTGAACTCGG	-0.419
TTGTCCTTCATGAAGACGTTGC	-0.437
TTCTTCAGCTCTCGCTCCGGGT	-0.923
TAAATTTACAACCCAAGTCCAC	-0.679
TTCATGGTCACCCTTCTCCAAG	-1.23
TGTACTGAGAAGACCAATCTGT	0.223

What follows are sequences tested against LEPRE1 in the same assay as above. Details: shRNA.

Sequence	sensor-assay potency score (higher = more potent)
TAGAGTCGCACTCCCAGTCGAA	-0.94
TGTATCGCTGTCATGCAGCGGC	-0.603
TTGAGTCTCAAGATCCTTGAAG	-0.379
TTCTCTTGCAATCTCTTGGGAA	-0.439
TACTGTATCGCTGTCATGCAGC	-0.397
TTTCTCTTGCAATCTCTTGGGA	-0.177
TTGTTGATCTTGAAGTAGGCGA	-0.0372
TCCAGCTCCATCTCTTCGCTGA	-0.664
TTCTCCAACTTGTTGATCTTGA	0.193
TGCAGCAACAGCTTTCTCCAAC	-1.07
TTGGTAATAGTCTAGGTTCTGC	-0.468
TACACAGACACTTAAGTACTGT	-0.0661

The sequences below were run against LGALS1 in the same assay as above. Details: shRNA.

Sequence	sensor-assay potency score (higher = more potent)
TTGAGATTCAGGTTGCTGGCGA	0.199
TTCGTATCCATCTGGCAGCTTG	-0.744
TTGACGGTCAGGTTGGCCTGGT	-0.281
TTCAGCACGAAGCTCTTAGCGT	-0.712
TTGCACACGATGGTGTTGGCGT	-0.422
TGATCTTGAAGTCACCGTCAGC	-1.02
TTTGATCTTGAAGTCACCGTCA	0.476
TTGCTGTTGCACACGATGGTGT	-0.61
TTGATCTTGAAGTCACCGTCAG	0.0268
ATTTGATCTTGAAGTCACCGTC	0.155

What follows are sequences tested against LGALS7B in the same assay as above. Details: shRNA.

Sequence	sensor-assay potency score (higher = more potent)
TGAAGCCGTCGTCTGACGCGAT	-0.633
TTACATGGAACCTGCTGGCATT	-1.13
TGCTGTTGAAGACCACCTCCGA	-0.584

Reference: the OligoGym collection
